{
  "source": "PubChem BioAssay (NCATS)",
  "note": "Results filed as inconclusive are left out. Where a call stands in place of a potency, no number is given. The source made the active and inactive calls. Calls follow the shape of the dose curve; as a rule, active = well fitted inhibition curve with a large enough effect; inconclusive = small, poorly fitted or top-dose-only effect; inactive = flat fitted curve, though single readings scatter. Potency is read from the fitted curve at half-maximal effect.",
  "data": [
    {"tested_on": "CP215", "assay": "qHTS profiling for inhibitors of Plasmodium falciparum proliferation (AID 504749); also: nearly all actives have a fitted effect of over 60% in size", "settings": "P. falciparum in erythrocytes, SYBR Green DNA, 72 h; series mostly up to 28.7 µM", "procedure,_shortened": "(§1)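 SYBR Green fluorescence (ex 485 nm, em 535 nm) reports parasite DNA after 72 h compound exposure of infected red cells at 0.3% parasitemia, 2.5% hematocrit; signal normalized to 0.29 uM artemisinin and vehicle wells.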", "values": [
      {"compound": "Cc1cc(-c2ccc(N=Nc3c(S(=O)(=O)O)cc4cc(S(=O)(=O)O)cc(N)c4c3O)c(C)c2)ccc1N=Nc1c(S(=O)(=O)O)cc2cc(S(=O)(=O)O)cc(N)c2c1O", "Potency": "inactive"},
      {"compound": "CCOC(=O)Cc1ccc(-c2ccccc2)cc1", "Potency": "inactive"},
      {"compound": "O=c1n(CC2CO2)c(=O)n(CC2CO2)c(=O)n1CC1CO1", "note": "(stereo not given)", "Potency": "inactive"},
      {"compound": "C[C@H](CCC(=O)O)[C@H]1CC[C@H]2[C@@H]3CC[C@@H]4C[C@H](O)CC[C@]4(C)[C@H]3C[C@H](O)[C@]12C", "Potency": "inactive"},
      {"compound": "CNC(=O)c1c(I)c(C(=O)NCC(=O)Nc2c(I)c(C(=O)O)c(I)c(C(=O)NCCO)c2I)c(I)c(N(C)C(C)=O)c1I", "Potency": "inactive"},
      {"compound": "S=C1SCN(Cc2ccccc2)CN1Cc1ccccc1", "Potency": "inactive"},
      {"compound": "O=P(O)(O)OP(=O)(O)O", "Potency": "inactive"},
      {"compound": "OC/C=C/c1ccccc1", "Potency": "inactive"},
      {"compound": "O=C1c2ccccc2C(=O)C1c1ccc(Cl)cc1", "Potency": "inactive"},
      {"compound": "CC(=O)Oc1cccc2c1C(=O)c1c(OC(C)=O)cc(C(=O)O)cc1C2=O", "Potency": "inactive"},
      {"compound": "CCCCCCCCCCCCCCCCCC[N+](C)(C)CCC[Si](OC)(OC)OC", "Potency": "inactive"},
      {"compound": "CC(=O)Nc1ccc(NC(=S)NC(=O)c2ccc(C(C)(C)C)cc2)cc1", "Potency": "inactive"},
      {"compound": "CC(=O)Nc1c(I)c(C(=O)O)c(I)c(N(C)C(C)=O)c1I", "Potency": "inactive"},
      {"compound": "c1ccc2c(c1)Sc1ccccc1N2CCN1CCCC1", "Potency": "12 µM (active)"},
      {"compound": "CN(C)C(=O)CCSC(SCCC(=O)O)c1cccc(/C=C/c2ccc3ccc(Cl)cc3n2)c1", "note": "(stereo not given)", "Potency": "inactive"},
      {"compound": "O=C1c2ccccc2CN2C(=O)c3ccccc3CN12", "Potency": "inactive"},
      {"compound": "Cn1c(=O)c2c(ncn2CCOC(=O)C(C)(C)Oc2ccc(Cl)cc2)n(C)c1=O", "Potency": "inactive"},
      {"compound": "CC(C)CCCCCCc1ccc(O)cc1", "Potency": "inactive"},
      {"compound": "O=C(Nc1ccc(O)cc1)c1ccccc1O", "Potency": "inactive"},
      {"compound": "C#C[C@]1(O)CC[C@@H]2[C@H]3CCC4=CC(=O)CC[C@H]4[C@H]3C(=C)C[C@@]21CC", "Potency": "0.478 µM (active)"}
    ]},
    {"tested_on": "CP217", "assay": "qHTS profiling for inhibitors of Plasmodium falciparum proliferation (AID 504749); also: nearly all actives have a fitted effect of over 60% in size", "settings": "P. falciparum in erythrocytes, SYBR Green DNA, 72 h; series mostly up to 28.7 µM", "procedure,_shortened": "as §1", "values": [
      {"compound": "CCOC(=O)Cc1ccc(-c2ccccc2)cc1", "Potency": "inactive"},
      {"compound": "O=c1n(CC2CO2)c(=O)n(CC2CO2)c(=O)n1CC1CO1", "note": "(stereo not given)", "Potency": "inactive"},
      {"compound": "CC(=O)c1ccc2c(c1)N(CCCN1CCN(CCO)CC1)c1ccccc1S2", "Potency": "10 µM (active)"},
      {"compound": "C[C@H](CCC(=O)O)[C@H]1CC[C@H]2[C@@H]3CC[C@@H]4C[C@H](O)CC[C@]4(C)[C@H]3C[C@H](O)[C@]12C", "Potency": "inactive"},
      {"compound": "CNC(=O)c1c(I)c(C(=O)NCC(=O)Nc2c(I)c(C(=O)O)c(I)c(C(=O)NCCO)c2I)c(I)c(N(C)C(C)=O)c1I", "Potency": "inactive"},
      {"compound": "S=C1SCN(Cc2ccccc2)CN1Cc1ccccc1", "Potency": "inactive"},
      {"compound": "Nc1ccc(N=Nc2ccccc2)c(N)n1", "Potency": "inactive"},
      {"compound": "OC/C=C/c1ccccc1", "Potency": "inactive"},
      {"compound": "CN1CCCC(CN2c3ccccc3Sc3ccccc32)C1", "note": "(stereo not given)", "Potency": "10 µM (active)"},
      {"compound": "O=C1c2ccccc2C(=O)C1c1ccc(Cl)cc1", "Potency": "inactive"},
      {"compound": "CC(=O)Oc1cccc2c1C(=O)c1c(OC(C)=O)cc(C(=O)O)cc1C2=O", "Potency": "inactive"},
      {"compound": "CCCCCCCCCCCCCCCCCC[N+](C)(C)CCC[Si](OC)(OC)OC", "Potency": "inactive"},
      {"compound": "CC(=O)Nc1ccc(NC(=S)NC(=O)c2ccc(C(C)(C)C)cc2)cc1", "Potency": "inactive"},
      {"compound": "CC(=O)Nc1c(I)c(C(=O)O)c(I)c(N(C)C(C)=O)c1I", "Potency": "inactive"},
      {"compound": "c1ccc2c(c1)Sc1ccccc1N2CCN1CCCC1", "Potency": "7.08 µM (active)"},
      {"compound": "NC(N)=NCC1COc2ccccc2O1", "note": "(stereo not given)", "Potency": "inactive"},
      {"compound": "CC[C@H]1OC(=O)[C@H](C)[C@@H](O[C@H]2C[C@@](C)(OC)[C@@H](O)[C@H](C)O2)[C@H](C)[C@@H](O[C@@H]2O[C@H](C)C[C@H](N(C)C)[C@H]2O)[C@](C)(O)C[C@@H](C)CN(C)[C@H](C)[C@@H](O)[C@]1(C)O", "Potency": "5.62 µM (active)"},
      {"compound": "O=C1c2ccccc2CN2C(=O)c3ccccc3CN12", "Potency": "inactive"},
      {"compound": "CC(C)CCCCCCc1ccc(O)cc1", "Potency": "inactive"},
      {"compound": "COc1ccc2nc(NC(=O)Nc3ccccc3)sc2c1", "Potency": "inactive"},
      {"compound": "O=C(OCc1ccccc1)c1cccnc1", "Potency": "inactive"}
    ]},
    {"tested_on": "CP237", "assay": "qHTS profiling for inhibitors of Plasmodium falciparum proliferation (AID 504749); also: nearly all actives have a fitted effect of over 60% in size", "settings": "P. falciparum in erythrocytes, SYBR Green DNA, 72 h; series mostly up to 28.7 µM", "procedure,_shortened": "as §1", "values": [
      {"compound": "CCOC(=O)Cc1ccc(-c2ccccc2)cc1", "Potency": "inactive"},
      {"compound": "CC(=O)c1ccc2c(c1)N(CCCN1CCN(CCO)CC1)c1ccccc1S2", "Potency": "11.2 µM (active)"},
      {"compound": "C[C@H](CCC(=O)O)[C@H]1CC[C@H]2[C@@H]3CC[C@@H]4C[C@H](O)CC[C@]4(C)[C@H]3C[C@H](O)[C@]12C", "Potency": "inactive"},
      {"compound": "CNC(=O)c1c(I)c(C(=O)NCC(=O)Nc2c(I)c(C(=O)O)c(I)c(C(=O)NCCO)c2I)c(I)c(N(C)C(C)=O)c1I", "Potency": "inactive"},
      {"compound": "S=C1SCN(Cc2ccccc2)CN1Cc1ccccc1", "Potency": "inactive"},
      {"compound": "Nc1ccc(N=Nc2ccccc2)c(N)n1", "Potency": "inactive"},
      {"compound": "O=P(O)(O)OP(=O)(O)O", "Potency": "inactive"},
      {"compound": "OC/C=C/c1ccccc1", "Potency": "inactive"},
      {"compound": "O=C1c2ccccc2C(=O)C1c1ccc(Cl)cc1", "Potency": "inactive"},
      {"compound": "CC(=O)Oc1cccc2c1C(=O)c1c(OC(C)=O)cc(C(=O)O)cc1C2=O", "Potency": "inactive"},
      {"compound": "CC[C@H]1OC(=O)[C@H](C)[C@@H](O[C@H]2C[C@@](C)(OC)[C@@H](O)[C@H](C)O2)C(C)[C@@H](O[C@@H]2O[C@H](C)C[C@H](N(C)C)[C@@H]2O)[C@](C)(OC)C[C@@H](C)C(=O)[C@H](C)[C@@H](O)[C@]1(C)O", "note": "(stereo not given in full)", "Potency": "7.94 µM (active)"},
      {"compound": "CCCCCCCCCCCCCCCCCC[N+](C)(C)CCC[Si](OC)(OC)OC", "Potency": "inactive"},
      {"compound": "CC(=O)Nc1c(I)c(C(=O)O)c(I)c(N(C)C(C)=O)c1I", "Potency": "inactive"},
      {"compound": "c1ccc2c(c1)Sc1ccccc1N2CCN1CCCC1", "Potency": "5.01 µM (active)"},
      {"compound": "NC(N)=NCC1COc2ccccc2O1", "note": "(stereo not given)", "Potency": "inactive"},
      {"compound": "CC[C@H]1OC(=O)[C@H](C)[C@@H](O[C@H]2C[C@@](C)(OC)[C@@H](O)[C@H](C)O2)[C@H](C)[C@@H](O[C@@H]2O[C@H](C)C[C@H](N(C)C)[C@H]2O)[C@](C)(O)C[C@@H](C)CN(C)[C@H](C)[C@@H](O)[C@]1(C)O", "Potency": "5.01 µM (active)"},
      {"compound": "CCCCCCCCCCCCCCCCOCCOCCOCCOCCOCCOCCOCCOCCOCCOCCOCCOCCOCCOCCOCCOCCOCCOCCOCCOCCO", "Potency": "7.08 µM (active)"},
      {"compound": "O=C1c2ccccc2CN2C(=O)c3ccccc3CN12", "Potency": "inactive"},
      {"compound": "Cn1c(=O)c2c(ncn2CCOC(=O)C(C)(C)Oc2ccc(Cl)cc2)n(C)c1=O", "Potency": "inactive"},
      {"compound": "CC(C)CCCCCCc1ccc(O)cc1", "Potency": "inactive"},
      {"compound": "O=C(Nc1ccc(O)cc1)c1ccccc1O", "Potency": "inactive"},
      {"compound": "Cn1c(O)c(N=NC(N)=S)c2ccccc21", "Potency": "11.2 µM (active)"},
      {"compound": "COc1ccc2nc(NC(=O)Nc3ccccc3)sc2c1", "Potency": "inactive"},
      {"compound": "O=C(OCc1ccccc1)c1cccnc1", "Potency": "inactive"}
    ]}
  ]
}
